Laboratory results taken from PubChem BioAssay AID449762 (Southern Research Specialized Biocontainment Screening …, 2010).
The campaign covered roughly 330,000 compounds. About 1,900 (0.58%) were called active. Not shown: some 4% with an inconclusive outcome. Not all results are given here. Potency and affinity values are given separately. A number with no mark means an inactive call. Cut-off read from the data, not from the text of the source: inconclusive = inhibition above about 70% without an active follow-up result; inactive = below that.

Test: M. tuberculosis growth inhibition, HTS (AID 449762);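 note: bacterial growth assessed after seven days of incubation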
Conditions: M. tuberculosis H37Rv growth inhibition, 7H9 media; at 25 µM; stronger effect = higher value

For `COCCNC(=O)/C(C#N)=C/c1c(N2CCN(c3cccc(Cl)c3)CC2)nc2c(C)cccn2c1=O`, which inhibition is on record?
Its inhibition is 8.89%.

Which inhibition does the source give for `COCCCNC(=O)/C(C#N)=C/c1c(N2CCN(c3ccccc3)CC2)nc2c(C)cccn2c1=O` here?
The inhibition was 4.49%.

Which inhibition does the source give for `CCOc1ccc(NC(=O)/C(=C\c2ccc(OC(C)=O)c(OC)c2)NC(C)=O)cc1` here?
The inhibition was 4.59%.

For `Cc1ccc(-c2nc(CS(=O)CC(=O)NCCN3CCCCC3C)c(C)o2)cc1` (stereo not given), which inhibition is on record?
Its inhibition is -3.03%.

Which inhibition does the source give for `CN(C)/N=C/C=C1\CC/C(=C\c2ccc(Br)cc2)C1=O` here?
The inhibition was 3.13%.

Which inhibition does the source give for `CC(C)c1ccc(/C=C2\CC/C(=C\C=N\N(C)C)C2=O)cc1` here?
Its inhibition is -3.15%.

With `Cc1cc(-n2nc(C)cc2C)nc(N)n1` as the molecule, how does the inhibition read?
The inhibition was -2.23%.

For `CCOC(=O)c1c(-c2ccc(F)cc2)csc1NC(=O)CN1C(=O)NC2(CCCCC2C)C1=O` (stereo not given), which inhibition is on record?
Its inhibition is 4.04%.

With `COc1ccc(/C=C/c2c(-c3ccc(OC)cc3)oc3ccccc23)cc1` as the molecule, how does the inhibition read?
The inhibition was -5.2%.

For `COc1ccc(/C=C/c2c(-c3ccc(OC)cc3)oc3cccnc23)cc1`, which inhibition is on record?
The inhibition was -6.31%.

For `COc1ccc(C2C3=C(CC(C)(C)CC3=O)Nc3c2c(=O)n(C)c(=O)n3C)cc1OC` (stereo not given), which inhibition is on record?
The inhibition was -2.26%.

With `O=C(Cc1ccc([N+](=O)[O-])cc1)NCc1ccccc1Cl` as the molecule, how does the inhibition read?
Its inhibition is 0.6%.

Which inhibition does the source give for `CCOC(=O)Cc1csc(NC(=O)CSc2nnc(-c3ccncc3)n2Cc2ccco2)n1` here?
Its inhibition is 2.42%.

With `CC(C)c1onc(C(=O)N2CCN(c3ccccc3)CC2)c1[N+](=O)[O-]` as the molecule, how does the inhibition read?
The inhibition was -4.37%.

For `Cc1ccc(SCC(=O)OCC(=O)N(CCC#N)c2ccccc2)cc1C`, which inhibition is on record?
Its inhibition is 27.2%.

With `Cc1ccc(N(CCC#N)C(=O)COC(=O)c2cc(C)oc2C)cc1` as the molecule, how does the inhibition read?
Its inhibition is -1.99%.

With `CC1(c2ccc3ccccc3c2)NC(=O)N(CC(=O)N2CCN(Cc3ccccc3)CC2)C1=O` (stereo not given) as the molecule, how does the inhibition read?
Its inhibition is -2.77%.

With `Cc1cc(NC(=O)c2cccnc2)ccc1NC(=O)c1cc2ccccc2o1` as the molecule, how does the inhibition read?
Its inhibition is 5.9%.

With `Cc1[nH]n(-c2ccccc2)c(=O)c1-c1ccccc1` as the molecule, how does the inhibition read?
The inhibition was 2.82%.

With `Cc1cc(-c2c(C)[nH]n(-c3ccccc3)c2=O)n(-c2ccccc2)n1` as the molecule, how does the inhibition read?
The inhibition was -6.21%.

With `O=C(Cc1ccc(Cl)cc1)N/N=C/c1cccc(O)c1` as the molecule, how does the inhibition read?
The inhibition was 9.69%.

Which inhibition does the source give for `COc1cc(/C=C2\SC(=Nc3ccc(O)cc3)NC2=O)cc(OC)c1O` here?
The inhibition was 2.36%.

For `CCc1ccc(N=C2NC(=O)/C(=C/c3cc(OC)c(OC)c(OC)c3)S2)cc1`, which inhibition is on record?
Its inhibition is 6.19%.

With `COc1cccc(NC(=O)Nc2cc(C(=O)O)ccc2C)c1` as the molecule, how does the inhibition read?
The inhibition was 16.4%.

For `O=C(CC1(O)C(=O)N(Cc2ccccc2Cl)c2ccccc21)c1ccco1` (stereo not given), which inhibition is on record?
Its inhibition is 7.75%.

With `CCc1cccc2c(C(=O)C(NCCOC)c3ccccc3)c[nH]c12` (stereo not given) as the molecule, how does the inhibition read?
Its inhibition is -0.65%.

For `Cc1ccc(C(=O)Nc2cc([N+](=O)[O-])ccc2C)cc1`, which inhibition is on record?
Its inhibition is 10.4%.

For `CC(=O)Nc1cccc(-c2nc3ccccc3c(=O)o2)c1`, which inhibition is on record?
The inhibition was 8.2%.

For `CC(C)C(=O)Nc1cccc(-c2nc3ccccc3o2)c1`, which inhibition is on record?
Its inhibition is -4.29%.

With `CC(C)N(C(C)C)S(=O)(=O)c1ccc(NN)nc1` as the molecule, how does the inhibition read?
Its inhibition is 10%.

Which inhibition does the source give for `CCn1c(N2CCN(Cc3ccc([N+](=O)[O-])cc3)CC2)nc2ccccc21` here?
The inhibition was 2.71%.

For `CCCn1c(N2CCN(C(=O)Nc3ccc(Cl)cc3)CC2)nc2ccccc21`, which inhibition is on record?
The inhibition was -1.4%.

With `CC1CC1C(=O)OCC(=O)NC(=O)c1ccc(C(C)(C)C)cc1` (stereo not given) as the molecule, how does the inhibition read?
Its inhibition is 4.17%.

For `CC1C(C#N)=C(SCC(N)=O)NC2=C1C(=O)CC(C)(C)C2` (stereo not given), which inhibition is on record?
Its inhibition is 0.02%.

For `CC(=O)NNC(=O)CCn1nnc(-c2ccc(Cl)cc2)n1`, which inhibition is on record?
The inhibition was 0.1%.

With `COC(=O)c1nnn(CC(=O)NC(=O)Nc2cccc(C)c2C)c1C(=O)OC` as the molecule, how does the inhibition read?
The inhibition was -2.49%.

Which inhibition does the source give for `CCc1cc(C(N)=S)ccn1` here?
Its inhibition is 40.1%.

With `CCc1ccc(C(N)=S)cc1` as the molecule, how does the inhibition read?
The inhibition was 40.3%.

Which inhibition does the source give for `CCOC(=O)c1[nH]c2ccc(F)cc2c1NC(=O)CCN1CCOCC1` here?
The inhibition was 7.04%.

For `CCOc1ccccc1-c1nc(SCC(=O)O)n[nH]1`, which inhibition is on record?
Its inhibition is 2.12%.

For `CCC(=O)c1c[nH]c(C(=O)NCc2cccc(C(F)(F)F)c2)c1`, which inhibition is on record?
The inhibition was 3.92%.

For `CCN1CC=C(c2c[nH]c3ccccc23)CC1`, which inhibition is on record?
Its inhibition is 4.32%.

With `C1=C(c2c[nH]c3ccccc23)CCN(Cc2ccccc2)C1` as the molecule, how does the inhibition read?
Its inhibition is 8.31%.

With `Cc1ccc(S(=O)(=O)Nc2ccc(N=Nc3ccc(O)cc3)cc2)cc1` as the molecule, how does the inhibition read?
The inhibition was 7.49%.

Which inhibition does the source give for `Cc1cc(=O)oc2cc(NC(=O)C(C)Oc3cccc(Cl)c3)ccc12` (stereo not given) here?
Its inhibition is 4%.

With `CCOC(=O)c1c(C)[nH]c(C(=O)COC(=O)c2ccc(O)cc2)c1C` as the molecule, how does the inhibition read?
Its inhibition is -6.58%.

With `O=c1c2ccccc2n(CC(O)CN2CCCCC2)c2ccccc12` (stereo not given) as the molecule, how does the inhibition read?
Its inhibition is -4.66%.

With `OC(CN1CCCCC1)Cn1c2ccccc2c2ccccc21` (stereo not given) as the molecule, how does the inhibition read?
The inhibition was 8.7%.

With `CC(C)(C)OC(=O)N[C@@H](Cc1ccccc1)C(=O)N1CCC(C(=O)NCC(=O)O)CC1` as the molecule, how does the inhibition read?
Its inhibition is -2.02%.

For `Cc1cccc(N2CCN(C(=O)CCCn3c(=O)[nH]c4ccsc4c3=O)CC2C)c1` (stereo not given), which inhibition is on record?
Its inhibition is 6.71%.

With `CCc1ccc2c(c1)[C@]1(C(=O)N2)[C@@H]2C(=O)N(Cc3ccccc3)C(=O)[C@@H]2[C@@H]2CCCN21` as the molecule, how does the inhibition read?
Its inhibition is -2.59%.

For `CCn1nc(C)cc1C(=O)N1CCCC(C(=O)c2ccc3ccccc3c2)C1` (stereo not given), which inhibition is on record?
Its inhibition is 0.73%.

With `COc1cccc(C(=O)N/N=c2\sc3ccccc3n2C)c1` as the molecule, how does the inhibition read?
The inhibition was 29.6%.

For `Cc1ccc(C(=O)N/N=c2\sc3ccccc3n2C)cc1`, which inhibition is on record?
The inhibition was 10.5%.

Which inhibition does the source give for `Cc1ccc(S(=O)(=O)N2CCOCC2)cc1C(=O)NC(=S)N1CC(C)OC(C)C1` (stereo not given) here?
The inhibition was -0.86%.

Which inhibition does the source give for `O=C(N/N=C\c1ccc(Cl)s1)c1cccs1` here?
Its inhibition is 63.3%.

Which inhibition does the source give for `Cc1ccc(/C=N/NC(=O)c2cccs2)s1` here?
The inhibition was 43%.

With `CC1(C)CC(=O)C=C(c2cccc(Br)c2)C1` as the molecule, how does the inhibition read?
The inhibition was -4.12%.

For `COc1cc(-c2nnc(SCC(=O)Nc3ccc(C(=O)O)cc3)o2)cc(OC)c1OC`, which inhibition is on record?
Its inhibition is -0.72%.

With `COc1cc(NC(=O)C2CCN(S(=O)(=O)c3ccc(N4CCCC4=O)cc3)CC2)cc(OC)c1` as the molecule, how does the inhibition read?
Its inhibition is 8.33%.

Which inhibition does the source give for `C=CCNC(=O)N1CCC(c2nc3ccccc3s2)CC1` here?
Its inhibition is -8.35%.

For `Oc1cccc(/C=N/NC(=S)NCCN2CCOCC2)c1O`, which inhibition is on record?
The inhibition was -1.62%.

Which inhibition does the source give for `S=C(NCCN1CCOCC1)N/N=C/c1ccccc1` here?
The inhibition was -4.03%.

For `CCCn1c(SCC(=O)Nc2ccc(S(=O)(=O)N(C)C)cc2)n[nH]c1=O`, which inhibition is on record?
Its inhibition is -9.52%.

For `CCn1c(SCC(=O)Nc2ccc3c(c2)OCO3)nnc1C(C)C`, which inhibition is on record?
The inhibition was -4.67%.

Which inhibition does the source give for `COc1ccc(C2CC(c3ccccc3)=NN2C(=O)COC(=O)c2ccc(S(C)(=O)=O)cc2)cc1` (stereo not given) here?
The inhibition was 1.53%.

With `COc1ccc(C2=NN(C(=O)COC(=O)c3ccc(NC(=O)CC#N)cc3)C(c3ccco3)C2)cc1` (stereo not given) as the molecule, how does the inhibition read?
The inhibition was -7.88%.

With `Cc1cccc(-n2c(-c3csc4ccccc34)n[nH]c2=S)c1` as the molecule, how does the inhibition read?
Its inhibition is 2.9%.

Which inhibition does the source give for `Cc1nonc1NC(=O)CSc1ccccn1` here?
The inhibition was 2.01%.

For `CC(=O)Nc1nonc1NC(=O)CSc1ccccn1`, which inhibition is on record?
Its inhibition is -2.12%.

With `CN1C(=O)c2ccccc2N(C)C1c1cccc(O)c1` (stereo not given) as the molecule, how does the inhibition read?
Its inhibition is 0.25%.

With `O=C(CN1C(=O)c2cccc3cccc1c23)NCc1ccccn1` as the molecule, how does the inhibition read?
Its inhibition is -1.94%.

For `COc1ccc(S(=O)(=O)Nc2cccc(S(=O)(=O)N3CCCC3)c2)cc1OC`, which inhibition is on record?
The inhibition was -4.75%.

Which inhibition does the source give for `CCOC(=O)CCCNC(=O)COC(=O)c1ccc(O)cc1` here?
Its inhibition is -6.12%.

For `CCOC(=O)CCCNC(=O)COC(=O)c1cc(C)cc(C)c1`, which inhibition is on record?
Its inhibition is -0.59%.

For `COc1cc(NS(=O)(=O)c2c(C)[nH]c(C)c2C(=O)N2CCCCC2)cc(OC)c1OC`, which inhibition is on record?
Its inhibition is 7.96%.

Which inhibition does the source give for `O=C(NC(=Nc1nc2ccccc2o1)NC(=O)c1ccccc1)c1ccccc1` here?
Its inhibition is 3.54%.

For `COc1ccccc1C(=O)N/C(N)=N/c1nc2ccccc2o1`, which inhibition is on record?
Its inhibition is 0.95%.

With `CCC(=O)N(Cc1ccco1)Cc1cc2cc3c(cc2[nH]c1=O)OCO3` as the molecule, how does the inhibition read?
Its inhibition is 3.54%.

For `S=C(NCCc1ccccc1)N1CCN(C23CC4CC(CC(C4)C2)C3)CC1`, which inhibition is on record?
The inhibition was 7.41%.

Which inhibition does the source give for `CCN1CCN(C2CCCCC2NS(=O)(=O)c2ccccc2)CC1` (stereo not given) here?
The inhibition was -5.99%.

Which inhibition does the source give for `Cc1c(C(=O)Nc2nc3ccccc3[nH]2)oc2ccc(Br)cc12` here?
The inhibition was 64.1%.

For `COc1ccc2oc(C(=O)Nc3nc4ccccc4[nH]3)c(C)c2c1`, which inhibition is on record?
Its inhibition is 25.6%.

For `CCC(C)(C)NC(=O)Cn1c(-c2ccc(C)cc2)noc1=O`, which inhibition is on record?
Its inhibition is -4.07%.

Which inhibition does the source give for `Cc1ccc(C(=O)Cn2c(-c3ccccc3)noc2=O)cc1` here?
The inhibition was 2.22%.

For `Cn1ccc(-c2ccccc2)c(C#N)c1=O`, which inhibition is on record?
The inhibition was -0.87%.

Which inhibition does the source give for `Cc1ccc2nc(SCC(=O)NCC3CCCO3)c(C#N)cc2c1` (stereo not given) here?
Its inhibition is 9.97%.

For `Clc1ccccc1OCCCCn1ccnc1`, which inhibition is on record?
Its inhibition is -6.48%.

With `Cc1ccccc1OCCCCCn1ccnc1` as the molecule, how does the inhibition read?
Its inhibition is -16.2%.

With `COc1ccccc1NC(=O)C(C)OC(=O)/C(=C/c1ccccc1)NC(C)=O` (stereo not given) as the molecule, how does the inhibition read?
Its inhibition is 5.35%.

Which inhibition does the source give for `O=C(Nc1ccc2c(c1)OCO2)c1cccs1` here?
Its inhibition is -1.92%.

Which inhibition does the source give for `O=C(Nc1ccc2c(c1)OCO2)c1ccc(Br)s1` here?
The inhibition was 65%.

Which inhibition does the source give for `O=c1[nH]nc(-c2ccc(F)cc2)cc1Cc1ccccn1` here?
Its inhibition is 1.36%.

For `CCC(C)(C)NC(=O)C(c1ccc(OC)cc1)N(C(=O)CCC(=O)Nc1cc(C)on1)c1ccccc1OC` (stereo not given), which inhibition is on record?
Its inhibition is -10.6%.

Which inhibition does the source give for `O=[N+]([O-])c1ccccc1/C=C/CN1CCCCC1` here?
The inhibition was -9.58%.
